Reference: the supplement of paper PMC9135407
Several values for one entry are separate records, joined by “and”; a condition that tells them apart may be missing. Identical values can stand only once. Counter-ions that a name gives are not always drawn. Out of some 5,800 compounds screened, about 620 (11%) showed activity. What follows is part of a selection rich in actives, with near analogues and random picks from the rest. Values without a mark were called inactive.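 Rule for the calls: active = score above a cut-off or among the top three wells of a plate; in these data no inactive exceeds 0.85.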

Test system: primary human hepatic stellate cells (donor 1)
Assay: scaled lipid accumulation score (0 = DMSO-like, 1 = nortriptyline-like); higher = stronger HSC inactivation (lipid re-accumulation), active = hit call of the paper
Conditions: 48 h
[1] = library stock concentration: 3.33 mM
[2] = library stock concentration: 10 mM
[3] = library stock concentration: 1 mM
[4] = library stock concentration: 100 uM
[5] = library stock concentration: 80 uM
[6] = library stock concentration: 400 uM
[7] = library stock concentration: 2 mM
[8] = library stock concentration: 6.8 mM
[9] = library stock concentration: 4.9 mM

## CS(=O)(=O)c1ccc([C@H](O)[C@@H](COC(=O)CN)NC(=O)C(Cl)Cl)cc1 [Thiamphenicol glycinate]
Library stock concentration: 4.8 mM
  scaled lipid accumulation score: 0.01

## O=C(O)Cn1nnc(-c2cc(N3CCC(Oc4cc(F)ccc4Br)CC3)no2)n1
[1]
  scaled lipid accumulation score: ≤ 0
[2]
  scaled lipid accumulation score: ≤ 0

## CCCCC[C@H](O)/C=C/[C@@H]1[C@@H](C/C=C\CCCC(=O)N(CC)CC)[C@@H](O)C[C@H]1O [Prostaglandin F2.alpha. diethyl amide]
[3]
  scaled lipid accumulation score: ≤ 0

## CCc1cccc(N(C)C(=N)Nc2cccc3ccccc23)c1.Cl
[2]
  scaled lipid accumulation score: 0.912 (active)

## CC1CCC(C(C)C)C(O)C1 (stereo not drawn) [Menthol(-)]
[2]
  scaled lipid accumulation score: ≤ -0.027

## CC1(C)CC(=O)C(C2C3=C(CC(C)(C)CC3=O)Oc3ccccc32)C(=O)C1 (stereo not given)
[2]
  scaled lipid accumulation score: ≤ -0.002

## CCCCCC1OC1C/C=C\C/C=C\C/C=C\CCCC(=O)O (stereo not given)
[4]
  scaled lipid accumulation score: ≤ -0.021

## CC(=O)c1cnc2ccc(-c3cc(Cl)c(O)c(Cl)c3)nc2c1N[C@H]1CC[C@H](CN(C)C)CC1
[5]
  scaled lipid accumulation score: 0.258
[6]
  scaled lipid accumulation score: 0.847
[7]
  scaled lipid accumulation score: 0.765

## CC(=O)c1cnc2ccc(-c3cc(Cl)c(O)c(Cl)c3)nc2c1N[C@H]1CC[C@H](CN(C)C)CC1.Cl
[2]
  scaled lipid accumulation score: 0.872 (active)

## CCN(CC)CCNC(C(=O)OCCC(C)C)c1ccccc1 (stereo not given)
[2]
  scaled lipid accumulation score: 0.521

## Cc1ccc(C(=O)NCCCCCC(=O)Nc2ccccc2N)cc1
[1]
  scaled lipid accumulation score: ≤ -0.009
[2]
  scaled lipid accumulation score: 0.662

## c1ccc2c3c([nH]c2c1)C1C2CCC(C4CCCNC42)N1CC3 (stereo not given) [Nitrarine dihydrochloride]
  scaled lipid accumulation score: ≤ 0

## C[C@H](CS)C(=O)N1CCC[C@H]1C(=O)O [Captopril]
  scaled lipid accumulation score: 0.036
[1]
  scaled lipid accumulation score: ≤ 0
Library stock concentration: 9.2 mM
  scaled lipid accumulation score: ≤ -0.006 and ≤ 0
[2]
  scaled lipid accumulation score: ≤ 0

## CCCNC(=O)[C@H]1O[C@@H]1C(=O)N[C@H](C(=O)N1CCC[C@H]1C(=O)OC)C(C)CC (stereo not given in full)
Library stock concentration: 12.6 mM
  scaled lipid accumulation score: 0.868 (active)

## CCOC(=O)[C@H](CCc1ccccc1)N[C@@H](C)C(=O)N1CCC[C@H]1C(=O)O
[2]
  scaled lipid accumulation score: ≤ 0

## CCOC(=O)[C@H](CCc1ccccc1)N[C@@H](C)C(=O)N1CCC[C@H]1C(=O)O [Enalapril Maleate]
[1]
  scaled lipid accumulation score: 0.026
[2]
  scaled lipid accumulation score: ≤ 0

## C[C@H](CS)C(=O)N1CCC[C@H]1C(=O)O
[2]
  scaled lipid accumulation score: ≤ 0

## CCOC(=O)[C@H](CCc1ccccc1)N[C@@H](C)C(=O)N1CCC[C@H]1C(=O)O [Enalapril maleate]
  scaled lipid accumulation score: ≤ 0
[2]
  scaled lipid accumulation score: ≤ 0

## CCOC(=O)[C@H](CCc1ccccc1)N[C@@H](C)C(=O)N1CCC[C@H]1C(=O)O [Enalapril]
Library stock concentration: 5.3 mM
  scaled lipid accumulation score: ≤ 0

## O=C(O)/C(=C\c1c(C(=O)O)[nH]c2cc(Cl)cc(Cl)c12)c1ccccc1
[2]
  scaled lipid accumulation score: 0.017

## N[C@H](C(=O)O)[C@H](Cc1ccccc1)C(=O)O [L-Beta-threo-benzyl-aspartate]
[2]
  scaled lipid accumulation score: ≤ 0

## CC(C)NC[C@H](O)COc1cccc2ccccc12.Cl
Library stock concentration: 16.9 mM
  scaled lipid accumulation score: 1.02 (active)

## CC(C)NC[C@H](O)COc1cccc2ccccc12 [(S)-Propranolol hydrochloride]
[2]
  scaled lipid accumulation score: 0.445

## CC(C)NC[C@@H](O)COc1cccc2ccccc12 [(R)-(+)-Propranolol hydrochloride]
[2]
  scaled lipid accumulation score: 0.656

## CC(C)NC[C@@H](O)COc1cccc2ccccc12 [(R)-Propranolol hydrochloride]
  scaled lipid accumulation score: 0.415

## CC(C)NCC(O)COc1cccc2ccccc12 (racemic) [Propranolol hydrochloride (+/-)]
[8]
  scaled lipid accumulation score: 0.363
[2]
  scaled lipid accumulation score: 0.457

## CC(C)NCC(O)COc1cccc2ccccc12 (stereo not given)
[2]
  scaled lipid accumulation score: 0.847

## CC(C)NC[C@H](O)COc1cccc2ccccc12 [(S)-(-)-Propranolol hydrochloride]
[2]
  scaled lipid accumulation score: 0.518

## CC(C)NC[C@H](O)COc1cccc2ccccc12 [(S)-propranolol hydrochloride]
  scaled lipid accumulation score: 0.444

## CC(C)NCC(O)COc1cccc2ccccc12 (stereo not given) [Propranolol HCl]
[1]
  scaled lipid accumulation score: ≤ 0
[2]
  scaled lipid accumulation score: 0.555

## CC(C)NCC(O)COc1cccc2ccccc12.Cl (stereo not given)
[2]
  scaled lipid accumulation score: 0.882 (active)

## CC(C)NC[C@@H](O)COc1cccc2ccccc12 [Dexpropranolol hydrochloride]
[8]
  scaled lipid accumulation score: 0.521
[2]
  scaled lipid accumulation score: ≤ 0

## CC(C)NCC(O)COc1cccc2ccccc12 (stereo not given) [Propranolol hydrochloride]
  scaled lipid accumulation score: 0.378
[2]
  scaled lipid accumulation score: 0.74

## CC(C)NCC(O)COc1cccc2ccccc12 (stereo not given) [Propranolol]
Library stock concentration: 7.7 mM
  scaled lipid accumulation score: 0.676

## CCCOc1ccc(/C=C2/SC(=O)NC2=O)cc1 [PIM1/2 Kinase Inhibitor VI]
[1]
  scaled lipid accumulation score: 0.001

## C=CCn1c(=O)n([C@@H]2O[C@H](CO)[C@@H](O)[C@H]2O)c2nc(N)[nH]c(=O)c21
[2]
  scaled lipid accumulation score: 0.047

## CCCCC(C)(C)[C@H](O)/C=C/[C@@H]1[C@@H](C/C=C\CCCC(=O)O)[C@H](O)C[C@H]1O [16,16-dimethyl Prostaglandin F2.beta.]
[3]
  scaled lipid accumulation score: ≤ 0

## CCCCCC=CCC=CC=CC=CC(SCC(NC(C)=O)C(=O)O)C(O)CCCC(=O)O (stereo not given) [N-Acetyl-leukotriene E4]
[4]
  scaled lipid accumulation score: 0.032

## c1ccc(N2CCN(Cc3nc4ccccc4[nH]3)CC2)nc1 [ABT 724 trihydrochloride]
[2]
  scaled lipid accumulation score: ≤ -0.001

## O=C(O)CCc1nc2ccccc2[nH]1
[2]
  scaled lipid accumulation score: 0.2

## O=c1c2sc(-c3ccc(F)cc3)cc2ncn1Cc1nc2ccccc2[nH]1
[2]
  scaled lipid accumulation score: 0.756 (active)

## CCCCCCCCCCCCCCCCOP(=O)([O-])OCC[N+](C)(C)C [Miltefosine]
[3]
  scaled lipid accumulation score: ≤ 0
[9]
  scaled lipid accumulation score: ≤ -0.006
[2]
  scaled lipid accumulation score: 0.007

## O=C(NCc1ccccc1)c1csc(Nc2ccncn2)n1 [Thiazovivin]
[1]
  scaled lipid accumulation score: ≤ 0
[2]
  scaled lipid accumulation score: 0.14

## O=C(NCc1cccc(O)c1)Nc1nc(-c2ccncc2)cs1 [listing 1 of 2 here]
[2]
  scaled lipid accumulation score: 1.02 (active)

## O=C(NCc1cccc(O)c1)Nc1nc(-c2ccncc2)cs1 [listing 2 of 2 here]
[1]
  scaled lipid accumulation score: 0.56

## Cc1nnc(C(C)C)n1C1C[C@H]2CC[C@@H](C1)N2CC[C@H](NC(=O)C1CCC(F)(F)CC1)c1ccccc1 (stereo in doubt) [Maraviroc]
[1]
  scaled lipid accumulation score: ≤ 0
[2]
  scaled lipid accumulation score: ≤ 0

## COc1ccc(/C=C/c2cc(Cl)cc(Cl)c2)cc1
[3]
  scaled lipid accumulation score: ≤ 0

## CCCCCCCCCCCCCCCNC(=O)C1CCCCC1 [N-Cyclohexanecarbonylpentadecylamine]
[3]
  scaled lipid accumulation score: ≤ 0

## CCN(CC)CCCN(c1ccccc1)C1Cc2ccccc2C1 [Aprindine hydrochloride]
[2]
  scaled lipid accumulation score: 0.262

## O=C(O)CCC/C=C\C[C@@H]1[C@@H](/C=C/[C@H](O)C2Cc3ccccc3C2)[C@@H](F)C[C@@H]1O
[2]
  scaled lipid accumulation score: ≤ -0.07

## CC1(C)CC(=O)c2c(C(F)(F)F)nn(-c3ccc(C(N)=O)c(N[C@H]4CC[C@H](O)CC4)c3)c2C1
[1]
  scaled lipid accumulation score: 0.635
[2]
  scaled lipid accumulation score: 0.742

## CC1(C)CC(=O)c2c(C(F)(F)F)nn(-c3ccc(C(N)=O)c(N[C@H]4CC[C@H](OC(=O)CN)CC4)c3)c2C1 [listing 1 of 2 here]
[2]
  scaled lipid accumulation score: 1.05 (active)

## CC1(C)CC(=O)c2c(C(F)(F)F)nn(-c3ccc(C(N)=O)c(N[C@H]4CC[C@H](OC(=O)CN)CC4)c3)c2C1 [listing 2 of 2 here]
[1]
  scaled lipid accumulation score: 0.77

## c1ccc(COCCCc2c[nH]cn2)cc1 [Proxyfan Oxalate]
[2]
  scaled lipid accumulation score: ≤ 0

## CC(C)(S)C(N)C(=O)O (racemic)
[2]
  scaled lipid accumulation score: ≤ 0

## Cc1cc(Nc2cc(N3CCN(C)CC3)nc(Sc3ccc(NC(=O)C4CC4)cc3)n2)n[nH]1 [VX-680 (Tozasertib, MK-0457)]
[1]
  scaled lipid accumulation score: 0.193
[2]
  scaled lipid accumulation score: 0.038

## Cc1cc(Nc2cc(N3CCN(C)CC3)nc(Sc3ccc(NC(=O)C4CC4)cc3)n2)n[nH]1
[5]
  scaled lipid accumulation score: 0.003
[6]
  scaled lipid accumulation score: 0.063
[7]
  scaled lipid accumulation score: 0.248
[2]
  scaled lipid accumulation score: 0.47

## Cc1cc(Nc2cc(N3CCN(C)CC3)nc(/C=C/c3ccccc3)n2)n[nH]1
[2]
  scaled lipid accumulation score: 0.603

## Cc1cc(Nc2cc(N3CCN(C)CC3)nc(C=Cc3ccccc3)n2)n[nH]1
[1]
  scaled lipid accumulation score: 1.06 (active)

## Cc1cc(Nc2cc(N3CCN(C)CC3)nc(Sc3ccc(NC(=O)C4CC4)cc3)n2)n[nH]1 [Tozasertib (VX-680, MK-0457) (0.4 mM)]
[6]
  scaled lipid accumulation score: ≤ -0.005

## Cc1cc(Nc2cc(N3CCN(C)CC3)nc(Sc3ccc(NC(=O)C4CC4)cc3)n2)n[nH]1 [Tozasertib (VX-680, MK-0457) (10 mM)]
[2]
  scaled lipid accumulation score: 0.456

## Cc1cc(Nc2cc(N3CCN(C)CC3)nc(Sc3ccc(NC(=O)C4CC4)cc3)n2)n[nH]1 [Tozasertib (VX-680, MK-0457) (2 mM)]
[7]
  scaled lipid accumulation score: ≤ -0.005

## Cn1cc(-c2cnn3c(N)c(Br)c([C@@H]4CCCNC4)nc23)cn1
[1]
  scaled lipid accumulation score: ≤ 0
[2]
  scaled lipid accumulation score: 0.521

## CCCCCCCCCCCCCCCC(=O)N[C@H](CN1CCOCC1)[C@H](O)c1ccccc1 (racemic)
[3]
  scaled lipid accumulation score: ≤ -0.021

## CCCCC[C@H](O)/C=C/[C@H]1[C@H](O)CC(=O)[C@@H]1CCCCCCCO [Prostaglandin E1 Alcohol]
[3]
  scaled lipid accumulation score: 0.129

## O=C1C(c2ccccc2)N(c2ccc(Br)cc2)C(=O)N1c1ccc(Br)cc1 (stereo not given)
[3]
  scaled lipid accumulation score: ≤ 0

## CC[C@H](C)C(=O)O[C@H]1C[C@H](O)C=C2C=C[C@H](C)[C@H](CC[C@@H]3C[C@@H](O)CC(=O)O3)[C@H]21 [Pravastatin lactone]
[9]
  scaled lipid accumulation score: ≤ 0
